Assay results: PubChem BioAssay (NCATS)
Records with an inconclusive call do not appear. A call without a number means that no potency is given here. Active and inactive are the calls of the source. The call rests on the fitted dose curve; in most records, active means well fitted inhibition curve with a large enough effect; inconclusive means small, poorly fitted or top-dose-only effect; inactive means flat fitted curve, though single readings scatter.

These molecules were tested on Zika virus NS2B-NS3 protease (assay: Primary screen GU AMC qHTS for Zika virus inhibitors (AID 1347154; further: nearly all actives have a fitted effect of over 70% in size)). Conditions: Zika NS2B-NS3 unlinked protease, AMC fluorogenic substrate; series mostly up to 54.1 µM.
Summary of the method: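 Fluorogenic AMC-substrate cleavage by noncovalent NS2B-NS3 protease complex (25 nM, pH 8.0 Tris buffer with Tween 20) followed for 15 minutes at room temperature (~20% conversion). Percent inhibition from ex340/em450 signal change, fitted by 4-parameter Hill equation.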

`COc1ccc([C@@H]2CNC(=O)C2)cc1OC1CCCC1` was tested. Which Potency did it give?
Its Potency is “inactive”.

For `O=C(O)C=Cc1ccc(Cn2ccnc2)cc1`, which Potency is on record?
Its Potency is “inactive”.

For `C[C@]12CCC(=O)C=C1[C@@H]1CC1[C@H]1[C@H]3[C@@H]4C[C@H]4[C@@]4(CCC(=O)O4)[C@@]3(C)CC[C@H]12` (stereo partly drawn), which Potency is on record?
Its Potency is “inactive”.
